Screening data deposited in PubChem BioAssay by National Center for Advancing Translational Sciences (NCATS).
The list is not random: actives were taken first. Their share in the collection is about 14%.
Sm TGR inh = qHTS Assay for the Inhibitors of Schistosoma Mansoni Peroxiredoxins; Schistosoma mansoni thioredoxin glutathione reductase (TGR), Q962Y6; Potency, µM (series often up to 114 µM), for the others: at the top dose activity change, negative = inhibition, actives largely listed as inhibitors; purified TGR, DTNB reduction, TNB absorbance 405 nm; hit rate 3% among 360,000; note: potency is the fitted concentration of half-maximal effect; nearly all actives have a fitted effect of over 60% in size
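First, TGR (20 nM dispensed) and NADPH were mixed with compound. Second, a 15 min room-temperature incubation followed. Third, further NADPH and then DTNB were added to start the reaction. Finally, TNB absorbance was monitored kinetically.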
HCMV inh = qHTS Assay for inhibitors of the human cytomegalovirus (HCMV) | activity change, negative = inhibition, % at 57.5 µM | HFF cells, HCMV-luciferase reporter, 72 h; active compounds read low | hit rate 4.5% among 410,000; in the data active = activity change below about -60%; inconclusive = no clear call, values can overlap the other calls; inactive = above about -39%
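After 16 h attachment at 37C, HFF cells received test compound and HCMV-luciferase (1 PFU/cell); reporter luminescence read 72 h later, data normalized against buffer-only and known inhibitor Salinomycin.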
Giardia FBPA inh = qHTS Assay for Inhibitors of Fructose-1,6-bisphosphate Aldolase from Giardia Lamblia | purified Giardia FBPA | hit rate 0.71% among 290,000 | A8B2U2 | AID 2451, 2010 | Potency, µM (highest dose often 59.6 µM), without a hit: top-dose activity, negative = inhibition, hits mostly inhibitors; note: potency is the fitted concentration of half-maximal effect; nearly all actives have a fitted effect of over 55% in size
Target sequence (A8B2U2 whole entry, looked up): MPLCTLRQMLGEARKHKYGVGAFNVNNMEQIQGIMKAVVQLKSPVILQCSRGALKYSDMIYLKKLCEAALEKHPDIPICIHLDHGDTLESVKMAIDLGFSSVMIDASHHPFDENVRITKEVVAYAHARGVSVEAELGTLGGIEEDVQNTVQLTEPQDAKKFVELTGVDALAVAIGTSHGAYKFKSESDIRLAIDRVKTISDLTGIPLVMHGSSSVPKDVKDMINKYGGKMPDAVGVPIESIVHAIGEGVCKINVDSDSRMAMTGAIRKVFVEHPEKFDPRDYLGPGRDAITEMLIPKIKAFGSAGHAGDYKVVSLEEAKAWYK
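Giardia FBPA (40 nM reagent) was preincubated 10 min at RT with compound (up to 57.5 uM final), then substrate plus GAPDH/TPI/NAD/arsenate coupling system with diaphorase/resazurin was added; resorufin fluorescence (525/598 nm) was read after 20 min.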
Pf growth 96h = Primary qHTS for delayed death inhibitors of the malarial parasite plastid, 96 hour incubation; P. falciparum luciferase reporter growth, 96 h; Potency, µM (series often up to 28.7 µM), inactives show top-dose activity change, negative = inhibition, actives largely listed as inhibitors; hit rate 6.9% among 320,000; AID 504834, 2011; note: potency is the fitted concentration of half-maximal effect
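Infected RBCs, 2% Hct / 0.05% parasitemia final; luciferase-reporter P. falciparum; cpd 96 h, 37 C, 5% CO2; luciferase detection reagent; luminescence.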
Pf growth 48h = Primary qHTS for delayed death inhibitors of the malarial parasite plastid, 48 hour incubation; P. falciparum luciferase growth in erythrocytes, 48 h; Potency, µM (doses to about 28.7 µM), without a hit: at the top dose activity change, negative = inhibition, hits mostly inhibitors; hit rate 5.9% among 310,000; note: potency is the fitted concentration of half-maximal effect
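Compounds are pin-transferred into medium, infected erythrocytes (2% hematocrit, 0.1% parasitemia final) are added, and plates sit one parasite generation at 37 C in 5% CO2. Detection reagent is then added and luminescence measured.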
Numbers without * were called inactive; ? = inconclusive; nt = no result shown; [ ] = remark or other dose. Unless noted, calls come from the whole dose curve; as a rule, active = well fitted curve in the direction sought with a large enough effect; inconclusive = small, poorly fitted or top-dose-only effect, or another doubt; inactive = no such curve, though single readings can be large; an effect the other way counts as inactive or inconclusive. % is set by controls: 0 for no effect and ±100 for the full control effect.

SMILES	Sm TGR inh	HCMV inh	Giardia FBPA inh	Pf growth 96h	Pf growth 48h
CCOC(=O)CNC(=O)N1[C@H](c2cccs2)[C@@H](C)C(=O)[C@@H](C)[C@@H]1c1cccs1	-15%	-8	nt	nt	nt
O=c1[nH]ncn1-c1ccccc1C(F)(F)F	-7%	-10	4%	26%	-6%
CCCC(=O)Nc1c(I)cc(I)c(C[C@H](CC)C(=O)O)c1I	nt	nt	nt	-15%	-16%
O=C(NC1CC1)c1ccc(Cn2c(SCc3ccccc3F)nc3cccnc32)cc1	4%	50	nt	nt	nt
CCCCCn1c(CCCNC(=O)c2cccc(C)c2)nc2ccccc21	6%	-85*	nt	nt	nt
Cc1c(N=Cc2ccc(Cl)o2)c(=O)n(-c2ccccc2)n1C	22µM*	48	-13%	20%	34%
CCOc1ccc(Nc2nc3cc(S(=O)(=O)CC)ccc3o2)cc1	0%	?	-11%	13µM*	-31%
Cn1c(O)c(N=NC(N)=S)c2ccccc21	nt	nt	nt	12µM*	?
Cc1ccc(F)c(NC(=O)Nc2ccc3snnc3c2)c1	23%	-106*	nt	nt	nt
COc1cc(C(=O)Nc2ccc(N(C)C)cc2)c([N+](=O)[O-])cc1OC	2%	-8	-2%	8%	76%
COc1ccc(C2=NC3(CCCCCC3)N(CC(=O)Nc3cccc(Cl)c3)C2=O)cc1	-1%	-91*	nt	nt	nt
COc1cc2cc(C(c3nnnn3C3CCCCC3)N(C)C3CCCCC3)c(=O)[nH]c2cc1OC (centres undefined)	?	nt	-14%	-27%	5.9µM*
COc1cc(F)ccc1-c1cc(C(=O)Nc2cc(OC)c(OC)c(OC)c2)[nH]n1	nt	13	nt	nt	nt
CCOC(=O)Cn1cc(C=C2C(=O)N(C)C(=O)N(C)C2=O)c2ccccc21	-26%	36	-1%	44%	-20%
O=C(CCCCn1c(=O)c2ccccc2n(Cc2cccc(F)c2)c1=O)NCCc1ccccc1	-12%	-22	nt	nt	nt
CCCC(O)(c1ccc(Cl)cc1)C(CN1CCOCC1)c1ccccc1 (centres undefined)	-14%	-28	-15%	?	nt
CCOC(=O)c1[nH]ncc1CN1CCc2ccc(NC(=O)C3CCCO3)cc2C1 (centres undefined)	-6%	8	-13%	28%	3%
O=C(NCCCN1CCOCC1)c1ccc(Sc2ccc(Br)cc2)c([N+](=O)[O-])c1	-6%	-30	13%	15µM*	3%
CC(C)N(C(=O)[C@H]1C[C@H](CC(=O)NCCc2ccccn2)C(=O)N2CCc3c([nH]c4cc(CCC(=O)N(C)C)ccc34)[C@]12C)C(C)C	nt	24	nt	nt	nt
S=C(N/N=C/c1ccc2ncccc2c1)Nc1cccnc1	2%	-71*	-20%	-4%	-20%
CC(C)Sc1ncnc2[nH]ncc12	nt	-21	nt	nt	nt
Cn1c(O)c(N=NC(=S)Nc2ccccc2F)c2cc(S(=O)(=O)N3CCOCC3)ccc21	-1%	-63*	0%	?	?
COc1ccc(OCCN2C(=O)c3cccc(N)c3C2=O)cc1	-13%	88	-7%	127%	95%
Cc1ccc(N(Cc2cccs2)C(=O)c2ccco2)cc1	0%	-34	nt	nt	nt
C=CCOC(=O)C1=C[C@H](c2cn(C(C)=O)c3ccccc23)[C@@H](CCCO)[C@H](OCC)O1	-22%	85	-14%	12µM*	?
CN(/N=C/c1ccc(Br)o1)C1=NS(=O)(=O)c2ccccc21	45µM*	-25	0%	?	0%
COc1ccc(CN2C(=O)NC(=O)/C(=C/c3ccc([N+](=O)[O-])o3)C2=O)cc1	?	nt	?	-30%	15%
O=C(COc1ccccc1F)N1N=C(c2cccs2)CC1c1ccco1 (centres undefined)	25µM*	-24	nt	?	?
O=C(COc1ccc(Cl)cc1)Nc1ncc([N+](=O)[O-])s1	-31%	-61*	4%	-19%	199%
CN(CC(=O)Nc1ccc(F)c(F)c1F)C(=O)CN1C(=O)C2CCCCC2C1=O (centres undefined)	-11%	?	-1%	11%	-5%
